# Assay results taken from PubChem BioAssay (EPA / NIEHS).
# Records with an inconclusive call do not appear. A structure can be active in one record and inactive in another. Active and inactive are the calls of the source. How the source made its calls, unless noted: active means hit-call score of the fitted dose curve at least 0.9, where 1 is the maximum; inconclusive means response in the unintended direction; inactive means score below 0.9.
# Columns and labels:
# [1] = ATG_M_19_CIS: Attagene CIS-FACTORIAL HepG2 Assay for M19 Transcription Factor (Internal Marker) (AID 2282939; active means hit-call score of the fitted dose curve at least 0.9, where 1 is the maximum; inactive means score below 0.9); settings: HepG2 Attagene CIS-FACTORIAL M19 internal marker reporter; actives raise or lower the signal
# Summary of the method: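 Signals come from fluorescence of labelled reporter-specific PCR fragments resolved by capillary electrophoresis, following 24 h treatment of HepG2 cells transfected with cis-promoter reporter units; activity was fitted in both directions relative to DMSO.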
# [2] = ATG_FoxO_CIS: Attagene CIS-FACTORIAL HepG2 Assay for human Forkhead box O (FoxO) (AID 2282943; active means hit-call score of the fitted dose curve at least 0.9, where 1 is the maximum; inactive means score below 0.9); settings: HepG2 Attagene cis-reporter, FoxO element, mRNA; actives raise or lower the signal
# Summary of the method: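 HepG2 cells transiently transfected with cis-element-driven reporter units report endogenous FoxO activity. After 24 h chemical exposure, reporter mRNA quantified by RT-PCR, fluorescent labeling, HpaI digestion and capillary electrophoresis; bidirectional fit versus DMSO.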
# [3] = ATG_GRE_CIS: Attagene CIS-FACTORIAL HepG2 Assay for human Glucocorticoid Response Elements (GRE) (AID 2282947; active means hit-call score of the fitted dose curve at least 0.9, where 1 is the maximum; inactive means score below 0.9); settings: HepG2 GRE cis-reporter, Attagene multiplex mRNA; actives raise or lower the signal
# Summary of the method: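 Read-out: fluorescent reporter-transcript fragments separated by capillary electrophoresis after RT-PCR. Transiently transfected HepG2 cells carrying cis-element-driven reporter units were dosed for 24 h; gain or loss of signal fitted against DMSO control.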
# [4] = biological target: Heat shock factor protein 1 (Homo sapiens) (UniProt Q00613); experiment: ATG_HSE_CIS: Attagene CIS-FACTORIAL HepG2 Assay for human Heat Shock Transcription Factor 1 (HSE) (AID 2282953; active means hit-call score of the fitted dose curve at least 0.9, where 1 is the maximum; inactive means score below 0.9); settings: HepG2 HSE cis-reporter, Attagene RNA transcription; actives raise or lower the signal
# Summary of the method: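 Endogenous transcription factor activity captured via cis-promoter reporter units transfected into HepG2; treatment lasted 24 h. Fluorescence intensity of reporter fragments analysed with bidirectional curve fitting, DMSO baseline.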
# [5] = ATG_PBREM_CIS: Attagene CIS-FACTORIAL HepG2 Assay for human Phenobarbital-responsive Enhancer Module (PBREM) (AID 2282955; active means hit-call score of the fitted dose curve at least 0.9, where 1 is the maximum; inactive means score below 0.9); settings: HepG2 PBREM cis-reporter, Attagene multiplexed transcription; actives raise or lower the signal
# Summary of the method: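 HepG2 cells transiently transfected with multiple cis-regulated reporter units measure endogenous transcription factor activity; 24 h compound exposure. Reporter mRNA quantified by RT-PCR, fluorescent labelling, HpaI digestion and capillary electrophoresis; bidirectional fit versus DMSO.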
# [6] = ATG_RORE_CIS: Attagene CIS-FACTORIAL HepG2 Assay for human RAR-related Orphan Receptor Element (RORE) (AID 2282959; active means hit-call score of the fitted dose curve at least 0.9, where 1 is the maximum; inactive means score below 0.9); settings: HepG2 Attagene cis-factorial RORE reporter, mRNA; actives raise or lower the signal
# Summary of the method: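 HepG2 cells carrying transiently transfected cis-regulated reporter units; RORE-driven reporter mRNA quantified 24 h post-dosing by RT-PCR, 6-FAM primer extension, HpaI digestion and capillary electrophoresis. Bidirectional fit versus DMSO.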
# [7] = biological target: Hepatocyte nuclear factor 4-alpha (Homo sapiens) (UniProt P41235); experiment: ATG_HNF4a_TRANS: Attagene TRANS-FACTORIAL HepG2 Assay for human Hepatocyte Nuclear Factor 4 alpha (HNF4a) (AID 2282982); settings: HepG2 HNF4a transactivation reporter, mRNA readout
# Summary of the method: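 Transient MRTU transfection of HepG2, 24 h dosing. Readout: reporter mRNA via RT-PCR + capillary electrophoresis, fluorescence; activity fit upward relative to DMSO control.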
# [8] = ATG_M_06_TRANS: Attagene TRANS-FACTORIAL HepG2 Assay for M06 Transcription Factor (Internal Marker) (AID 2282983); settings: HepG2 Attagene TRANS M06 internal marker reporter;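 further: reporter transcript level by RT-PCR then capillary electrophoresis fluorescence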
# Summary of the method: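 Human liver HepG2 cells bearing transiently transfected chimeric NR-GAL4 reporter units were treated with chemicals for 24 h. Total RNA was reverse-transcribed, reporter sequences amplified and labelled, then quantified by capillary electrophoresis. Activity was fitted upward relative to DMSO.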
# [9] = ATG_NRF2_ARE_CIS: Attagene CIS-FACTORIAL HepG2 Assay for human Nuclear Factor Erythroid 2 Related Factor 2 (NFR2) response to Antioxidant Response Elements (ARE) (AID 2282992; active means hit-call score of the fitted dose curve at least 0.9, where 1 is the maximum; inactive means score below 0.9;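 on AC50: reporter mRNA level measured by RT-PCR and capillary electrophoresis fluorescence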); settings: HepG2 Attagene ARE/NRF2 reporter, transcription factor activity; actives raise or lower the signal
# Summary of the method: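 Endogenous transcription factor activity in human liver HepG2 cells is tracked via a cis-element-driven reporter within a multiplexed set. mRNA induction is read by RT-PCR and capillary electrophoresis after 24 h, with DMSO as baseline.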
# [10] = biological target: Peroxisome proliferator-activated receptor gamma (Homo sapiens) (UniProt P37231); experiment: ATG_PPARg_TRANS: Attagene TRANS-FACTORIAL HepG2 Assay for human Peroxisome Proliferator-activated Receptor-gamma (PPARg) (AID 2283007)
# Summary of the method: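 HepG2 cells are transiently transfected with GAL4-UAS reporter units driven by chimeric NR-Gal4 fusions and dosed for 24 h. Reporter mRNA is quantified by RT-PCR, 6-FAM labelling, HpaI digestion and capillary electrophoresis. Induction is scored against DMSO.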
# [11] = biological target: Retinoic acid receptor RXR-alpha (Homo sapiens) (UniProt P19793); experiment: ATG_RXRa_TRANS: Attagene TRANS-FACTORIAL HepG2 Assay for human Retinoid X Receptor alpha (RXRa) (AID 2283012)
# Summary of the method: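 Read-out: fluorescent reporter-transcript fragments quantified by capillary electrophoresis after RT-PCR. Transiently transfected HepG2 cells carrying GAL4-UAS reporters and NR-GAL4 chimeras were exposed to chemical for 24 h; activity scored as increase over DMSO.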
# [12] = biological target: Cellular tumor antigen p53 (Homo sapiens) (UniProt P04637); experiment: TOX21_p53_BLA_p2_ratio: Tox21 HCT-116 p53 Agonism Beta-lactamase Assay, Ratio, Phase 2 (AID 2283592)
# Summary of the method: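 Cleaved-to-uncleaved substrate ratio (460 vs 530 nm) measured in HCT116 cells with an inducible beta-lactamase reporter linked to p53 activity. Compounds incubated 16 h at 37C before 2 h room-temperature CCF4-AM loading.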
# [13] = biological target: Cellular tumor antigen p53 (Homo sapiens) (UniProt P04637); experiment: TOX21_p53_BLA_p3_ratio: Tox21 HCT-116 p53 Agonism Beta-lactamase Assay, Ratio, Phase 3 (AID 2283596)
# Summary of the method: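 Cells were seeded at 4000/well, rested 5 h at 37C, then dosed with DMSO compound solutions (217-fold dilution) for 16 h. CCF4-AM substrate was loaded for 2 h at room temperature, and the 460/530 nm emission ratio was fitted for gain of signal versus DMSO.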
# [14] = biological target: Cellular tumor antigen p53 (Homo sapiens) (UniProt P04637); experiment: TOX21_p53_BLA_p5_ratio: Tox21 HCT-116 p53 Agonism Beta-lactamase Assay, Ratio, Phase 5 (AID 2283599)
# Summary of the method: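 HCT-116 p53-bla cells (4000/well) plated 5 h, dosed with compound (217-fold DMSO dilution) for 16 h at 37 C; CCF4-AM substrate 2 h at room temperature. Activity is the 460/530 nm emission ratio (405 nm excitation), fitted in gain-of-signal direction versus DMSO.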
# [15] = TOX21_p53_BLA_p5_viability: Viability Assessment in the Tox21 HCT-116 p53 Agonism Beta-lactamase Assay, Phase 5 (AID 2283600)
# Summary of the method: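 Viability is taken from cellular ATP content, measured by luciferase luminescence in the same wells after the beta-lactamase ratio read. Cells are seeded at 4000 per well and exposed to DMSO-dissolved compounds, diluted 217-fold, for 16 h.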
# [16] = biological target: Cellular tumor antigen p53 (Homo sapiens) (UniProt P04637); experiment: TOX21_p53_BLA_p4_ratio: Tox21 HCT-116 p53 Agonism Beta-lactamase Assay, Ratio, Phase 4 (AID 2283601)
# Summary of the method: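 HCT-116 p53 beta-lactamase reporter cells (4000/well) preincubated 5 h, then compound (217-fold dilution of DMSO stock) for 16 h at 37C. CCF4-AM substrate added 2 h at room temperature; 460/530 nm emission ratio fitted upward versus DMSO.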
# [17] = biological target: Hypoxia-inducible factor 1-alpha (Homo sapiens) (UniProt Q16665); experiment: ATG_HIF1a_CIS: Attagene CIS-FACTORIAL HepG2 Assay for human Hypoxia Inducible Factor 1 (HIF1A) (AID 2282951; active means hit-call score of the fitted dose curve at least 0.9, where 1 is the maximum; inactive means score below 0.9); settings: HepG2 Attagene cis-factorial HIF1a reporter transcription; actives raise or lower the signal
# Summary of the method: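 HepG2 cells transiently transfected with multiple cis-regulated reporter transcription units measure endogenous transcription factor activity. After 24 h exposure, reporter mRNA is quantified by RT-PCR with 6-FAM labelling, HpaI digestion and capillary electrophoresis. Bidirectional fitting against DMSO.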
# [18] = biological target: human Thyroid Receptor alpha (THRa1), THRA (gene 7067) (UniProt P10827); experiment: ATG_THRa1_TRANS: Attagene TRANS-FACTORIAL HepG2 Assay for human Thyroid Receptor alpha (THRa1) (AID 2283014)
# Summary of the method: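 First, HepG2 cells receive multiple GAL4-UAS reporter units and the chimeric receptor. They are then dosed for 24 h, after which RNA is reverse-transcribed, amplified, labelled, HpaI-cut and sized by capillary electrophoresis; gain relative to DMSO is scored.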
# [19] = biological target: Nuclear receptor subfamily 1 group I member 2 (Homo sapiens) (UniProt O75469); experiment: ATG_PXR_TRANS: Attagene TRANS-FACTORIAL HepG2 Assay for human Pregnane X Receptor (PXR) (AID 2283008)
# Summary of the method: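 HepG2 transfected (FuGene 6) with GAL4-UAS reporter units + PXR-Gal4 chimera; dosed 24 h. Total RNA → oligo(dT) RT → PCR → 6-FAM primer extension → HpaI cut → CE. Gain-of-signal vs DMSO.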
# [20] = biological target: human Peroxisome Proliferator-activated Receptor alpha (PPARa), PPARA (gene 5465) (UniProt Q07869); experiment: ATG_PPARa_TRANS: Attagene TRANS-FACTORIAL HepG2 Assay for human Peroxisome Proliferator-activated Receptor alpha (PPARa) (AID 2283001);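 on AC50: potency for gain of reporter signal over DMSO so agonist or activator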
# Summary of the method: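 Transient HepG2 transfection, GAL4-UAS reporters, NR-Gal4 chimeras; 24 h compound exposure. Readout: reporter transcripts by RT-PCR, 6-FAM primer extension, HpaI digest, capillary electrophoresis. Positive direction vs DMSO baseline.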
# Chain of Heat shock factor protein 1 (Homo sapiens) (Q00613 whole entry, looked up, the tested form may be a part): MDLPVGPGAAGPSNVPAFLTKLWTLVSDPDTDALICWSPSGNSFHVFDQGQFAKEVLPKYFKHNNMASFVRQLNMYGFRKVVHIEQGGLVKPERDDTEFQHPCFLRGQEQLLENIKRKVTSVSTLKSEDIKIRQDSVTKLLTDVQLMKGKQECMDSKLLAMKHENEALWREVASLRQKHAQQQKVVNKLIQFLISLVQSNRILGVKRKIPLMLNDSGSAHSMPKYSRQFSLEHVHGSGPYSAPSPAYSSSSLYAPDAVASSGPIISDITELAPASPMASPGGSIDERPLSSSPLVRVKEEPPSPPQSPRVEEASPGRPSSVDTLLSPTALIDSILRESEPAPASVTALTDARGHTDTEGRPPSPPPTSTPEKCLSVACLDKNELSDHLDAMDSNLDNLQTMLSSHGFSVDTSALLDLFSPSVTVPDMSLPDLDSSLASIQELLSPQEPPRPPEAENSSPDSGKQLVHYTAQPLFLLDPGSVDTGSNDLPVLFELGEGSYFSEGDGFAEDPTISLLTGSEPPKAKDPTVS
# Chain of Hypoxia-inducible factor 1-alpha (Homo sapiens) (Q16665 whole entry, looked up): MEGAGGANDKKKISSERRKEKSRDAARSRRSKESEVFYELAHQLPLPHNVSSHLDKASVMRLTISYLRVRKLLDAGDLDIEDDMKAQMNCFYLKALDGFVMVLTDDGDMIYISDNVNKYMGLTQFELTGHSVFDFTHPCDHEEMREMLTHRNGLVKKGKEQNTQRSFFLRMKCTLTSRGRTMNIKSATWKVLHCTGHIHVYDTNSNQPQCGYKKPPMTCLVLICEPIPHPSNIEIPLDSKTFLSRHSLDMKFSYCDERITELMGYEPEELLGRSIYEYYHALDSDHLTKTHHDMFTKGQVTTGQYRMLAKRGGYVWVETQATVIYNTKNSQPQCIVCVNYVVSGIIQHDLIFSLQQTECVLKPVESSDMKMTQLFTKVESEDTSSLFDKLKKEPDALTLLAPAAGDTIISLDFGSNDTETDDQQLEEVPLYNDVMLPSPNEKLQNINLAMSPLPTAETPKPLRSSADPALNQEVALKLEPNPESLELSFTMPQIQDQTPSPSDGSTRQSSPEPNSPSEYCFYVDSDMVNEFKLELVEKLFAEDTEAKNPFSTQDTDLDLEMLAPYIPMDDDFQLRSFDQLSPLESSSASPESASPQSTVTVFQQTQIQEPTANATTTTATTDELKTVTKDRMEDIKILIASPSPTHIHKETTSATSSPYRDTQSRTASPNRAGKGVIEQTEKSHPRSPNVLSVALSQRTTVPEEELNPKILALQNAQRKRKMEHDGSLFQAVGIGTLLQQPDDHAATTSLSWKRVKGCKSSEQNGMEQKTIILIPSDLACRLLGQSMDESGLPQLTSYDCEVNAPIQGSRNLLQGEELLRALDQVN
# Chain of human Thyroid Receptor alpha (THRa1), THRA (gene 7067) (P10827 whole entry, looked up, the tested form may be a part): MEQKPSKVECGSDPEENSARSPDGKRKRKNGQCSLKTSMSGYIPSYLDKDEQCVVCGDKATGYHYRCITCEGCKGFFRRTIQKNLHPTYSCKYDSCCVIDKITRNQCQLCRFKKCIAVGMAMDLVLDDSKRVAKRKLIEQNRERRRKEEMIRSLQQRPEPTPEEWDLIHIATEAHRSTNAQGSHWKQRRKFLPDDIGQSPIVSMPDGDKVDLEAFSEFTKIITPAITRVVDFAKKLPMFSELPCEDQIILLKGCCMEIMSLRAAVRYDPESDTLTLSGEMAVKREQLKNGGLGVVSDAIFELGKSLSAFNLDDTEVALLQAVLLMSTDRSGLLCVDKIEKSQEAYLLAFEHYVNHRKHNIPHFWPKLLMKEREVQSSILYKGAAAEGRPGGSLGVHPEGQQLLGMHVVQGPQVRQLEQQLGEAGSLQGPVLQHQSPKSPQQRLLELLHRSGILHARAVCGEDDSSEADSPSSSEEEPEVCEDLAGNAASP
# Chain of human Peroxisome Proliferator-activated Receptor alpha (PPARa), PPARA (gene 5465) (Q07869 whole entry, looked up, the tested form may be a part): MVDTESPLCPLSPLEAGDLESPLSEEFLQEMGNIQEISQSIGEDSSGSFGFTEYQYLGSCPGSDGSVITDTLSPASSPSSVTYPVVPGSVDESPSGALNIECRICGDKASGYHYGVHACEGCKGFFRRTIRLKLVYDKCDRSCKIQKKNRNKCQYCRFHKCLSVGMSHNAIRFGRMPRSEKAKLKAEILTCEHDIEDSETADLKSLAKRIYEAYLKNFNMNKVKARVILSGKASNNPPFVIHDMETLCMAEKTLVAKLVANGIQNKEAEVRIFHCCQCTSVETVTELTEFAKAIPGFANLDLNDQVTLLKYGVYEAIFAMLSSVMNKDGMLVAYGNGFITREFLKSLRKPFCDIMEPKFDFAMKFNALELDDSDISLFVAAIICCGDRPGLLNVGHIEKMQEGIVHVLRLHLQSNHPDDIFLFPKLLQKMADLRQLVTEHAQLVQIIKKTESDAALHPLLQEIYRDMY
# Chain of Peroxisome proliferator-activated receptor gamma (Homo sapiens) (P37231 whole entry, looked up, the tested form may be a part): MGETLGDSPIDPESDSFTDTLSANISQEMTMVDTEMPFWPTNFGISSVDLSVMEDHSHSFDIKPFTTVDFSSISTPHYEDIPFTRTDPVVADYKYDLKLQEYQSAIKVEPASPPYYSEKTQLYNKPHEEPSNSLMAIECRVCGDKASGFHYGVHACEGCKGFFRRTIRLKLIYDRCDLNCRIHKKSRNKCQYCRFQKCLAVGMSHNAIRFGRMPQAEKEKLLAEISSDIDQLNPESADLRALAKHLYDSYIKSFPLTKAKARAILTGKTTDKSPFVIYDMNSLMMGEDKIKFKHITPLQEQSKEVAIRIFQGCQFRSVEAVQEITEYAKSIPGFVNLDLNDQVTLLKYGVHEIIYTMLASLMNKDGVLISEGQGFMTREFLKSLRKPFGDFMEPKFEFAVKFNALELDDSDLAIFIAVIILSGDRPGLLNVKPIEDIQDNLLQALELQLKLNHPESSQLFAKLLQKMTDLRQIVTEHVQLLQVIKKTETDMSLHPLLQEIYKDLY
# Chain of Hepatocyte nuclear factor 4-alpha (Homo sapiens) (P41235 whole entry, looked up): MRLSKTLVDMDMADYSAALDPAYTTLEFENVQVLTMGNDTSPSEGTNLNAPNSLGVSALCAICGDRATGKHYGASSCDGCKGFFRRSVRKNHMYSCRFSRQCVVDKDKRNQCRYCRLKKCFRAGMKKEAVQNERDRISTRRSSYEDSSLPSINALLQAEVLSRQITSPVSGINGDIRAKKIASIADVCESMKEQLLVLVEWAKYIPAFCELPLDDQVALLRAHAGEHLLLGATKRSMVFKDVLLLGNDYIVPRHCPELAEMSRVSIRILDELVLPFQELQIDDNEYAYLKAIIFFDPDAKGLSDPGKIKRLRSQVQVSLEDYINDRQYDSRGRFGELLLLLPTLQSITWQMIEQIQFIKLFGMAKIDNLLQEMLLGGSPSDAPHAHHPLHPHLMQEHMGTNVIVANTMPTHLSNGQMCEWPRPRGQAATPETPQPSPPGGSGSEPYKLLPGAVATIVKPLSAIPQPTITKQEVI
# Chain of Cellular tumor antigen p53 (Homo sapiens) (P04637 whole entry, looked up): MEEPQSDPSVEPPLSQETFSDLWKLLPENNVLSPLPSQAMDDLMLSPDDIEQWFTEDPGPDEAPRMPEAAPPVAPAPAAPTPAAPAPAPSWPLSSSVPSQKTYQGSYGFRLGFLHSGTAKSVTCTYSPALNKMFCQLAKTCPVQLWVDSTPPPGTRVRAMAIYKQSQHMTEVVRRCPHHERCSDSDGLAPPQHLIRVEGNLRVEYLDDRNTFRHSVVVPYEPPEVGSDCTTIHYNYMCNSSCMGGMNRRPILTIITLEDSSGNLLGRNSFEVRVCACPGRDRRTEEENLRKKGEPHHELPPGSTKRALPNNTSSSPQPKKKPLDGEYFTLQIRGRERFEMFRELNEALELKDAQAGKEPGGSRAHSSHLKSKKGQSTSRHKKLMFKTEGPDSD
# Chain of Nuclear receptor subfamily 1 group I member 2 (Homo sapiens) (O75469 whole entry, looked up, the tested form may be a part): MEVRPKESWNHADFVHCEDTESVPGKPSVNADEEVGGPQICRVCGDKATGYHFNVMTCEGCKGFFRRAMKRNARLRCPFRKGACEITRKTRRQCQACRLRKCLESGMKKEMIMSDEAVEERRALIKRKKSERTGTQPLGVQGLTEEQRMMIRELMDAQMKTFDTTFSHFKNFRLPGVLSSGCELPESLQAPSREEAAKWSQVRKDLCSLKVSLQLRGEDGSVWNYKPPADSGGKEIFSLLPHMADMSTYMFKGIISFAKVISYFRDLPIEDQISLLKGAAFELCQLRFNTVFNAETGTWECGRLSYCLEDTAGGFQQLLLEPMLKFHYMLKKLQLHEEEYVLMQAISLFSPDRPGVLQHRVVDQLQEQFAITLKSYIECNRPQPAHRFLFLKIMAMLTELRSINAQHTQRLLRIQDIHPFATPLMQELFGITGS
# Chain of Retinoic acid receptor RXR-alpha (Homo sapiens) (P19793 whole entry, looked up, the tested form may be a part): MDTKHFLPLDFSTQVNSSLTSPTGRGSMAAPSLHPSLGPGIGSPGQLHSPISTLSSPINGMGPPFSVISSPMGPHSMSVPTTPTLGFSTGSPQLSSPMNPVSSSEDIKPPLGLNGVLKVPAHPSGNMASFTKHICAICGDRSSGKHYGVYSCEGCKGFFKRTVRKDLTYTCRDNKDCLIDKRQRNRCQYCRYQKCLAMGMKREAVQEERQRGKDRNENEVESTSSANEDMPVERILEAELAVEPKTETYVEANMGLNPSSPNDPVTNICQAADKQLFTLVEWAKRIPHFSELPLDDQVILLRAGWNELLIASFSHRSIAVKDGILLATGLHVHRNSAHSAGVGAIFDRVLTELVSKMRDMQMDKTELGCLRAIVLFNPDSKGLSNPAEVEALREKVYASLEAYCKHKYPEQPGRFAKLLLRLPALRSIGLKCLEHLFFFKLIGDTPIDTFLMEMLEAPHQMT
compound,measurement,setting,value
O=C(CCN1CC1)OCC(CO)(COC(=O)CCN1CC1)COC(=O)CCN1CC1,outcome,[1],inactive
same,outcome,[2],inactive
same,outcome,[3],inactive
same,outcome,[4],inactive
same,outcome,[5],inactive
same,outcome,[6],inactive
same,outcome,[7],inactive
same,outcome,[8],inactive
same,outcome,[9],inactive
same,outcome,[10],inactive
same,outcome,[11],inactive
same,outcome,[12],inactive
same,outcome,[13],inactive
same,outcome,[14],inactive
same,outcome,[15],inactive
same,outcome,[16],inactive
O=S(=O)(O)OOS(=O)(=O)O,outcome,[1],inactive
same,outcome,[2],inactive
same,outcome,[17],inactive
same,outcome,[4],inactive
same,outcome,[6],inactive
same,outcome,[7],inactive
same,outcome,[8],inactive
same,outcome,[9],inactive
same,outcome,[10],inactive
same,outcome,[18],inactive
CCC(C)(C)O,outcome,[1],inactive
same,outcome,[3],inactive
same,outcome,[17],inactive
same,outcome,[4],inactive
same,outcome,[5],inactive
same,outcome,[7],inactive
same,outcome,[8],inactive
same,outcome,[19],inactive
CC(=O)C=Cc1ccccc1,outcome,[1],inactive
same,outcome,[3],inactive
same,outcome,[17],inactive
same,outcome,[5],inactive
same,outcome,[6],inactive
same,outcome,[7],inactive
same,AC50,[9],56.5 µM (active)
same,AC50,[20],100 µM (active)
same,AC50,[10],27 µM (active)
same,AC50,[19],35.9 µM (active)
same,outcome,[11],inactive
CCCCCc1cc(O)cc(O)c1,outcome,[1],inactive
same,outcome,[2],inactive
same,AC50,[17],100 µM (active)
same,outcome,[4],inactive
same,outcome,[5],inactive
same,AC50,[6],50.4 µM (active)
same,outcome,[7],inactive
same,outcome,[8],inactive
same,outcome,[20],inactive
same,AC50,[10],10.5 µM (active)
same,AC50,[19],11.1 µM (active)
same,outcome,[18],inactive
same,AC50,[12],83.7 µM (active)
same,outcome,[12],inactive
same,outcome,[13],inactive
same,outcome,[14],inactive
same,outcome,[16],inactive
CCc1cc(C)cc(CC)c1-c1c(OC(=O)C(C)(C)C)n2n(c1=O)CCOCC2,outcome,[1],inactive
same,outcome,[2],inactive
same,outcome,[3],inactive
same,outcome,[4],inactive
same,outcome,[6],inactive
same,outcome,[7],inactive
same,outcome,[9],inactive
same,outcome,[10],inactive
same,outcome,[19],inactive
same,outcome,[11],inactive
CNC(=N[N+](=O)[O-])NCC1CCOC1 (configuration not stated),outcome,[1],inactive
same,outcome,[2],inactive
same,outcome,[3],inactive
same,outcome,[17],inactive
same,outcome,[5],inactive
same,outcome,[6],inactive
same,outcome,[8],inactive
same,outcome,[9],inactive
same,outcome,[13],inactive
same,outcome,[14],inactive
same,outcome,[16],inactive
C[N+](C)(C)CC(=O)[O-],outcome,[2],inactive
same,outcome,[4],inactive
same,outcome,[8],inactive
same,outcome,[20],inactive
same,outcome,[11],inactive
same,outcome,[18],inactive
CSc1nc(N=[N+]=[N-])nc(NC(C)C)n1,outcome,[1],inactive
same,outcome,[2],inactive
same,outcome,[17],inactive
same,outcome,[4],inactive
same,outcome,[5],inactive
same,outcome,[6],inactive
same,AC50,[9],100 µM (active)
same,AC50,[10],15.4 µM (active)
same,AC50,[19],14 µM (active)
same,outcome,[18],inactive
same,outcome,[14],inactive
same,outcome,[16],inactive
[Cl-].[Cl-].[Cl-].[Yb+3],outcome,[1],inactive
same,outcome,[2],inactive
same,outcome,[17],inactive
same,outcome,[4],inactive
same,outcome,[7],inactive
same,outcome,[9],inactive
same,outcome,[10],inactive
same,outcome,[19],inactive
same,outcome,[11],inactive
same,outcome,[18],inactive
Oc1ccc(C2(c3ccc(O)cc3)c3ccccc3-c3ccccc32)cc1,AC50,[2],9.31 µM (active)
same,outcome,[3],inactive
same,AC50,[17],11.1 µM (active)
same,AC50,[6],18.6 µM (active)
same,outcome,[8],inactive
same,outcome,[9],inactive
same,outcome,[20],inactive
same,outcome,[10],inactive
same,AC50,[19],0.384 µM (active)
same,outcome,[11],inactive
same,outcome,[18],inactive
same,AC50,[12],0.265 µM (active)
same,AC50,[13],0.906 µM (active)
same,AC50,[14],76.6 µM (active)
same,AC50,[15],74 µM (active)
same,AC50,[16],67.8 µM (active)
